PubChem BioAssay (Tox21)
Results filed as inconclusive are left out. The source made the active and inactive calls. Unless noted, calls follow the shape of the dose curve; as a rule, active = well fitted curve in the direction sought with a large enough effect in the repeat runs; inconclusive = weak or mixed curves; inactive = no such curve, though single readings can be large; an effect the other way counts as inactive or inconclusive.

Columns and labels:
[1] = qHTS assay to identify small molecule agonists of the estrogen receptor alpha (ER-alpha) signaling pathway in the presence of an antagonist - cell viability counter screen (AID 1259386);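 also: series mostly up to about 92 µM; cells exposed to compounds for 22 h at 37 °C before the viability read; nearly all actives have a fitted effect of over 30% in size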
Summary of the method: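 Steps: 5-day stripped-FBS culture; seed and incubate 24hr; add ICI-182,780 (10.0nM final); pin 15-point compound titration; incubate 22hr at 37C; add CellTiter-Fluor at 21hr; read fluorescence.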

[2] = target: Progesterone receptor (Homo sapiens) (UniProt P06401); test: qHTS assay to identify small molecule agonists of the progesterone receptor (PR) signaling pathway (AID 1346784; calls by dose curve; also: nearly all actives have a fitted effect of over 30% in size)
Progesterone receptor (Homo sapiens), sequence (P06401 whole entry, looked up): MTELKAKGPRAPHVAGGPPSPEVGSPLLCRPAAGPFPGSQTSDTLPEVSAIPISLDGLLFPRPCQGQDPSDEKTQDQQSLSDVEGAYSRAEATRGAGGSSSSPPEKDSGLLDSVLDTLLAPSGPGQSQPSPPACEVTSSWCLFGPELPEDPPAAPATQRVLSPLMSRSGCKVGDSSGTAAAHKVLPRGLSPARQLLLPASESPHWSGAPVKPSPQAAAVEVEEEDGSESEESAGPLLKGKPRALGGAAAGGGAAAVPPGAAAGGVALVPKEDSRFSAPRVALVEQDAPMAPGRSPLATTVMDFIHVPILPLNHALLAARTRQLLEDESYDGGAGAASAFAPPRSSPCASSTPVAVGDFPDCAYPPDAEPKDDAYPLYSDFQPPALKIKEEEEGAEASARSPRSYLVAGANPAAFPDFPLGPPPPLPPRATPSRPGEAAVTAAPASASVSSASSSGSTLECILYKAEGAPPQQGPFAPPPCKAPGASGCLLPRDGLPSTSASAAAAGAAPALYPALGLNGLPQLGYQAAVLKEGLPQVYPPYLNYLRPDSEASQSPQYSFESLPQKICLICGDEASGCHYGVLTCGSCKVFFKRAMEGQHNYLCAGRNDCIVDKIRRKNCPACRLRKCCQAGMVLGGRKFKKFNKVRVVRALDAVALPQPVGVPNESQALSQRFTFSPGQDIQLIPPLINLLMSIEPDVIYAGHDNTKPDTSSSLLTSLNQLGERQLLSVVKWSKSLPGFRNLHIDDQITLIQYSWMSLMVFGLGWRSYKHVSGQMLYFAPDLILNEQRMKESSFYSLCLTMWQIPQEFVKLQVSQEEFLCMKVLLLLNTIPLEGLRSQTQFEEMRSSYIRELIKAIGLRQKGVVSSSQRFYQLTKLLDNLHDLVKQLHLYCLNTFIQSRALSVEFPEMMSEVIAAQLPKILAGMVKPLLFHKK
Summary of the method: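 The screen uses PR-UAS-bla HEK 293T cells in charcoal-stripped serum (2%). Compounds are applied for 16 hr at 37C after a 6 hr pre-incubation, and reporter activity is detected with a FRET beta-lactamase substrate after 2 hr at room temperature.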

[3] = target: Progesterone receptor (Homo sapiens) (UniProt P06401); test: qHTS assay to identify small molecule antagonists of the progesterone receptor (PR) signaling pathway (AID 1346795; active = well fitted inhibition curve with a large enough effect in the signal ratio in the repeat runs, not every such curve was filed as active; the % refers to the signal ratio)
Summary of the method: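 After 6 hr plating at 37C in 2% stripped-serum medium, PR-UAS-bla HEK293T cells got compounds, then 1 nM R5020. Sixteen hours later, LiveBLAzer substrate was applied for 2 hr at room temperature and fluorescence was recorded.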

[4] = qHTS assay to identify small molecule antagonists of the progesterone receptor (PR) signaling pathway - cell viability counter screen (AID 1346798); also: series mostly up to about 92 µM; nearly all actives have a fitted effect of over 50% in size
Summary of the method: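 Viability was determined by ATP-based luminescence (CellTiter-Glo) in PR-UAS-bla HEK293T cells cultured in 2% charcoal-stripped serum and incubated 16 hr with compounds under R5020 stimulation.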

[5] = qHTS assay to identify small molecule agonists of the progesterone receptor (PR) signaling pathway - cell viability counter screen (AID 1346799; calls by dose curve; also: nearly all actives have a fitted effect of over 45% in size)
Summary of the method: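 Viability was scored by ATP luminescence (CellTiter-Glo, 30 min, room temperature) in the same wells used for the reporter readout, after 16 hr compound exposure of PR-UAS-bla HEK293T cells.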

[6] = qHTS assay to identify small molecule antagonists of the TGF-beta/Smad signaling pathway - cell viability counter screen (AID 1346824); also: nearly all actives have a fitted effect of over 50% in size
Summary of the method: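 SBE-bla HEK 293T cells, incubated overnight, then compound plus 0.25 ng/mL TGF-beta1 (stock added) for 5 hr at 37 C. Viability was read in the same wells by CellTiter-Glo luminescence after 30 min at room temperature.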

[7] = qHTS assay to identify small molecule agonists of the TGF-beta/Smad signaling pathway - cell viability counter screen (AID 1346829); also: top concentration of the series differs between compounds; nearly all actives have a fitted effect of over 45% in size
Summary of the method: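 After overnight seating at 37 C and 5% CO2, reporter cells got compounds for 5 hr and FRET substrate for 2 hr; cell viability then came from CellTiter-Glo luminescence.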

[8] = qHTS assay to identify small molecule agonists of the TGF-beta/Smad signaling pathway (AID 1346859; active = well fitted activation curve with a large enough effect in the signal ratio in the repeat runs, not every such curve was filed as active; the % refers to the signal ratio; also: series mostly up to about 77 µM)
Summary of the method: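 Dual-wavelength fluorescence (460/530 nm emission) quantified beta-lactamase expression under the Smad binding element in HEK 293T cells following 5 hr compound treatment at 37 C.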

[9] = target: Thyrotropin-releasing hormone receptor (Homo sapiens) (UniProt P34981); test: qHTS assay to identify small molecule antagonists of the thyrotropin-releasing hormone receptor (TRHR) signaling pathway (AID 1346877; active = well fitted inhibition curve with a large enough effect in the repeat runs, not every such curve was filed as active; also: series mostly up to about 51 µM)
Thyrotropin-releasing hormone receptor (Homo sapiens), sequence (P34981 whole entry, looked up): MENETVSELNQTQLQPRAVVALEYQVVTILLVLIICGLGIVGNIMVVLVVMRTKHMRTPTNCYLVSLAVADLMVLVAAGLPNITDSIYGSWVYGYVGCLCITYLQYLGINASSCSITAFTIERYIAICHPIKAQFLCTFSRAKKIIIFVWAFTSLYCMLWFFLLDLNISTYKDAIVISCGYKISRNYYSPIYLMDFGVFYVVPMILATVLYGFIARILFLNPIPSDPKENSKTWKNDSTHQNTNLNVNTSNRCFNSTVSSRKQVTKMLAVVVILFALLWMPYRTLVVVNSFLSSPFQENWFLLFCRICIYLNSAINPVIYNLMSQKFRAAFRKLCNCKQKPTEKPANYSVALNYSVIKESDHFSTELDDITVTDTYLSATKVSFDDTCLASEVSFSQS
Summary of the method: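 Human TRHR in HEK293 cells; inhibition of the intracellular calcium rise triggered by 1 nM TRH was followed by fluorescence over 3 min. Compounds were run at 15 concentrations, three replicates each.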

[10] = target: Thyrotropin-releasing hormone receptor (Homo sapiens) (UniProt P34981); test: qHTS assay to identify small molecule agonists of the thyrotropin-releasing hormone receptor (TRHR) signaling pathway (AID 1346891; calls by dose curve;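 also: HEK293 cells expressing TRHR with calcium dye readout; series mostly up to about 58 µM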)
Summary of the method: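 Kinetic fluorescence (3 min, 1 s intervals) reported intracellular calcium after compound transfer onto TRHR-Hek293 cells pre-loaded with dye for 2 h at 37 °C.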
% is scaled to controls: 0 for no effect and ±100 for the full control effect.

COc1cc2c(cc1OC)[C@@H]1CC(=O)[C@@H](CC(C)C)CN1CC2
inactive: Potency [1] | Potency [2] | Potency [3] | Potency [4] | Potency [5] | outcome [6] | outcome [7] | outcome [8] | outcome [9] | outcome [10]

CCOC(=O)c1ccc(OC(=O)CCCCCN=C(N)N)cc1
inactive: Potency [1] | Potency [2] | Potency [3] | Potency [4] | Potency [5] | outcome [6] | outcome [7] | outcome [8] | outcome [9] | outcome [10]

O=C(OCC(COC(=O)c1cccnc1)(COC(=O)c1cccnc1)COC(=O)c1cccnc1)c1cccnc1
inactive: Potency [1] | Potency [2] | Potency [3] | Potency [4] | Potency [5] | outcome [6] | outcome [7] | outcome [8] | outcome [9] | outcome [10]

C=CC(OCC)OCC
inactive: Potency [1] | Potency [2] | Potency [3] | Potency [4] | Potency [5] | outcome [6] | outcome [7] | outcome [8] | outcome [9] | outcome [10]

COc1ccc(S(=O)(=O)N2c3ccc(Cl)cc3[C@@](O)(c3ccccc3Cl)[C@H]2C(=O)N2CCC[C@@H]2C(N)=O)cc1OC
inactive: Potency [1] | Potency [2] | Potency [3] | Potency [4] | Potency [5] | outcome [6] | outcome [7] | outcome [8] | outcome [9] | outcome [10]

CCCCCCCCCC(C)=O
inactive: Potency [1] | Potency [2] | Potency [3] | Potency [4] | Potency [5] | outcome [6] | outcome [7] | outcome [8] | outcome [9] | outcome [10]

CCCN1C[C@H](CSC)C[C@@H]2c3cccc4[nH]cc(c34)C[C@H]21
inactive: Potency [1] | Potency [2] | Potency [3] | Potency [4] | Potency [5] | outcome [6] | outcome [7] | outcome [9] | outcome [10]

Cc1ccccc1C(=O)Nc1ccc(C(=O)N2CCCC(N(C)C)c3ccccc32)cc1 (stereo not drawn)
inactive: Potency [1] | Potency [2] | Potency [3] | Potency [4] | Potency [5] | outcome [6] | outcome [7] | outcome [8] | outcome [9] | outcome [10]

CCCCCCCCC1CCC(=O)O1 (stereo not drawn)
inactive: Potency [1] | Potency [2] | Potency [3] | Potency [4] | Potency [5] | outcome [6] | outcome [7] | outcome [8] | outcome [9] | outcome [10]

COc1ccc(-c2cc(=O)c3c(O)cc(O[C@@H]4O[C@H](CO[C@@H]5O[C@@H](C)[C@H](O)[C@@H](O)[C@H]5O)[C@@H](O)[C@H](O)[C@H]4O)cc3o2)cc1O
inactive: Potency [1] | Potency [2] | Potency [3] | Potency [4] | Potency [5] | outcome [6] | outcome [8] | outcome [9] | outcome [10]

CC(C)=O
inactive: Potency [1] | Potency [2] | Potency [3] | Potency [4] | Potency [5] | outcome [6] | outcome [7] | outcome [8] | outcome [9] | outcome [10]

Cc1ccc(C=O)cc1C
inactive: Potency [1] | Potency [2] | Potency [3] | Potency [4] | Potency [5] | outcome [6] | outcome [7] | outcome [8] | outcome [9] | outcome [10]

Cc1cccc2nccnc12
inactive: Potency [1] | Potency [2] | Potency [3] | Potency [4] | Potency [5] | outcome [6] | outcome [7] | outcome [8] | outcome [9] | outcome [10]

O=C(O)c1ccc(Cl)cc1Cl
inactive: Potency [1] | Potency [2] | Potency [3] | Potency [4] | outcome [6] | outcome [7] | outcome [8] | outcome [9] | outcome [10]

Nc1ccc(S(=O)(=O)Nc2ccc(Cl)nn2)cc1
inactive: Potency [1] | Potency [2] | Potency [3] | Potency [4] | outcome [6] | outcome [7] | outcome [8] | outcome [9] | outcome [10]

CC(C)C(=O)OCc1cccc(OC(=O)[C@@H]2N3C(=O)[C@@H](NC(=O)Cc4ccccc4)[C@H]3SC2(C)C)c1
inactive: Potency [1] | Potency [2] | Potency [3] | Potency [4] | outcome [6] | outcome [7] | outcome [8] | outcome [9] | outcome [10]

OC[C@H](Cc1cccc(O)c1)[C@H](CO)Cc1cccc(O)c1
inactive: Potency [1] | Potency [2] | Potency [3] | Potency [4] | outcome [6] | outcome [7] | outcome [8] | outcome [9] | outcome [10]

N[C@@H](CCC(=O)N[C@@H](CS)C(=O)NCC(=O)O)C(=O)O
inactive: activity change, negative = cytotoxicity [1] 5.49% [at 19 µM] | activation [2] -0.471% [at 19 µM] | activity change, negative = inhibition [3] 1.1% [at 18.9 µM] | activity change, negative = cytotoxicity [4] 2.33% [at 18.9 µM] | viability change, negative = cytotoxic [6] 18.5% [at 15.8 µM] | activity change, negative = cytotoxicity [7] 1.41% [at 15.8 µM] | activation [8] 1.79% [at 15.8 µM]

Oc1ccccc1-c1nnco1
inactive: Potency [1] | Potency [2] | Potency [3] | Potency [4] | outcome [6] | outcome [7] | outcome [8] | outcome [9] | outcome [10]

CC(C)C[C@H](NC(=O)CNC(=O)[C@H](Cc1ccc(O)cc1)NC(=O)[C@H](CO)NC(=O)[C@H](Cc1c[nH]c2ccccc12)NC(=O)[C@H](Cc1cnc[nH]1)NC(=O)[C@@H]1CCC(=O)N1)C(=O)N[C@@H](CCCN=C(N)N)C(=O)N1CCC[C@H]1C(=O)NCC(N)=O (stereo in doubt)
inactive: Potency [1] | Potency [2] | Potency [3] | Potency [4] | outcome [6] | outcome [7] | outcome [8] | outcome [9] | outcome [10]

CC(C)CC(C)CC(C)CC(C)COC(=O)c1ccccc1C(=O)OCC(C)CC(C)CC(C)CC(C)C (stereo not drawn)
inactive: Potency [1] | Potency [2] | Potency [3] | Potency [4] | outcome [6] | outcome [7] | outcome [8] | outcome [9] | outcome [10]
